# Assay results as given in PubChem BioAssay (NCATS).
# A number with no mark means an inactive call. Active and inactive are the calls of the source. Calls come from the whole dose curve; as a rule, active = well fitted curve in the direction sought with a large enough effect; inconclusive = small, poorly fitted or top-dose-only effect, or effect the other way, or another doubt; inactive = no such curve, though single readings can be large or run the other way.
# Assay: qHTS for inhibitors of adenylyl cyclases using a fission yeast platform: a pilot screen against the NCATS LOPAC library (AID 1347410)
# Settings: S. pombe CHP2027, fbp1-GFP fluorescence, 18 h, yeast expressing mammalian AC9 and human GNAS; series mostly up to 57.5 µM; activity, positive = inhibition (GFP gain): at the top concentration
# From the text: PI: Charles S. Hoffman Ph.D
# Boston College, 140 Commonwealth Ave., Chestnut Hill, MA
# Assay Development and Screening Technology Laboratory (ADST)
# National Center for Advancing Translational Sciences (NCATS), Rockville, MD
# National Institute of Health (NIH), Bethesda, Maryland
# The fission yeast Schizosaccharomyces pombe uses a cAMP signaling pathway to link glucose-sensing to Protein Kinase A activity in order to regulate cell growth, sexual development, gluconeogenesis, and exit from stationary phase. Here, we describe the successful functional expression of all ten mammalian adenylyl cyclase (AC) genes, along with the human GNAS G-alpha gene in this organism. By measuring expression of a PKA-repressed fbp1-GFP reporter together with direct measurements of intracellular cAMP levels, one can detect both basal AC activity from all ten AC genes as well as GNAS-stimulated activity from eight of the nine transmembrane ACs (tmACs; AC2-AC9).
# Further confirmation and validation of active compounds lead to the identification of diphenyleneiodonium chloride (DPI) as an inhibitor of basal AC activity. This fluorescence based fbp1-GFP-GNAS screening technology could facilitate the development of therapeutic compounds that target GNAS or the ACs, an area in which there is significant unmet need.
# The gain-of-signal output is not substantially affected by cytotoxic compounds within the library.
# Getz RA, et al., A fission yeast platform for heterologous expression of mammalian adenylyl cyclases and high throughput screening, Cellular Signaling, 2019, 60: 114-121. doi.org/10.1016/j.cellsig.2019.04.010.
# PROTOCOL TABLE (as described by Inglese J, Shamu CE and Guy RK. 2007)
# SEQUENCE No. (e.g., 1, 2, 3, etc.); […] (e.g., Cells, Incubation, Reagent, etc.); VALUE; DESCRIPTION.
# 1; Dispense growth medium; 2 uL; black, clear bottom, low base, 1536-well Aurora assay plate.
# 2; Compounds and control; 23 nL; Kalypsis pin tool (Wako USA) equipped with a 1536-well pin head to transfer to the assay plates.
# 3; Dispense yeast cells; 2 uL; CHP2027 cells.
# 4; Incubation; 18 hours (dark at 30C); Non-humidified microbial incubator.
# 5; Detector; 425V; Fluorescence; laser scanning cytometry.
# NOTES (numbers refer to Sequence numbers above)
# 1. S. pombe growth medium EMM containing histidine, lysine, and uracil was initially dispensed into the assay plate to avoid yeast contamination using a Multidrop Combi dispenser (Thermo Fisher Scientific).
# 2. 10 mM stock solution of DPI (Sigma-Aldrich D2926) dissolved in DMSO was used as a 16-point dose response positive control, while 1.11 mM DPI stock solution was used as a single point max response positive control. Solvent DMSO was used as the negative control. Control DPI was transferred as a single-dose (column 3; rows 1-32; 1.11 mM stock), and multi-dose (column 4; rows 1-32; 10mM stock; 1:1.5 dilution; 16pnt titration) positive controls. Vehicle control DMSO was pinned into column 1-2, rows 1-32. Lopac compounds were pinned into columns 5-48 resulting to a final concentration range 57 µM to 78.4 nMControl DPI stock (10 mM) was prepared by dissolving 10 mg in 3.18 mL DMSO; while 1.11 mM DPI stock was prepared by mixing 100 uL of 10 mM DPI with 800 uL DMSO. To create the control plates, we initially start with a 384-well compound working plate. With a repeater pipette, (a.) 16 uL/well of 1.11 mM DPI was added to column 3; (b.) 16 uL/well of DMSO was added into rows 2-16 of column 4; (c.) 50 uL/well of DPI added to rows 1 and 2 of column 4; (d.) 32 uL serial dilution (two-thirds-fold) from rows 2 to 16 of column 4 with manual pipette. From the 384-well compound working plate, 7 uL of respective control compound was transferred to respective columns of the 1536-well compound plate using a multichannel pipette.
# 3. S. pombe CHP2027 (AC9-GNAS-PDE4D2) expressing fbp1-GFP cells were grown at 30C in EMM medium containing histidine, lysine, and uracil. […]
SMILES,"activity, positive = inhibition (GFP gain) [%]",outcome
CC(=O)CCCCn1c(=O)c2c(ncn2C)n(C)c1=O,-0.438,–
CC1=C(/C=C/C(C)=C/C=C/C(C)=C/C(=O)Nc2ccc(O)cc2)C(C)(C)CCC1,0.174,–
NC(N)=Nc1nc(CSCC/C(N)=N/S(N)(=O)=O)cs1,1.33,–
CC/C(=C(\c1ccccc1)c1ccc(OCCN(C)C)cc1)c1ccccc1,–,inactive
COc1ccccc1N1CCN(CCCNc2cc(=O)n(C)c(=O)n2C)CC1,-0.438,–
CC1(C)CCC2=C(O1)c1ccccc1C(=O)C2=O,-0.438,–
Clc1ccc(Cn2c(CN3CCCC3)nc3ccccc32)cc1,1.38,–
Clc1ccc(C(c2ccc(Cl)cc2)n2cc[n+](CC(OCc3ccc(Cl)cc3Cl)c3ccc(Cl)cc3Cl)c2)cc1 (configuration not stated),2.44,–
CCN(CC)C(=O)c1ccc(O)c(OC)c1,-0.438,–
CCN(CC)CCOC(=O)c1ccc(N)cc1,-0.0997,–
CC(C)NCC(O)COc1cccc2[nH]ccc12 (configuration not stated),0.0487,–
CCN(CC)CCNC(=O)c1ccc(N)cc1,-0.438,–
COC(=O)[C@@H]1[C@H]2C[C@H]3c4[nH]c5ccccc5c4CCN3C[C@@H]2CC[C@@H]1O,-0.438,–
CCCCC1C(=O)N(c2ccccc2)N(c2ccccc2)C1=O,-0.438,–
CC(=O)c1ccc(S(=O)(=O)NC(=O)NC2CCCCC2)cc1,0.0116,–
COc1ccc(Cc2nccc3cc(OC)c(OC)cc23)cc1OC,-0.438,–

SMILES,"activity, positive = inhibition (GFP gain) [%]",outcome
Cc1cccc(C)c1OCC(C)N (configuration not stated),-0.438,–
O=c1cc(-c2ccc(O)cc2)oc2cc(O)cc(O)c12,-0.438,–
O=C(NCCN1CCOCC1)c1ccc(Cl)cc1,0.0812,–
CCCNC(=O)NS(=O)(=O)c1ccc(Cl)cc1,-0.438,–
CC(=O)N[C@@H](CS)C(=O)O,0.424,–
CC(=O)O[C@]1(C(C)=O)CC[C@H]2[C@@H]3C=C(Cl)C4=CC(=O)[C@@H]5C[C@@H]5[C@]4(C)[C@H]3CC[C@@]21C,-0.438,–
C[N+](C)(C)CCCCCC[N+](C)(C)C,–,inactive
O=C1NC(=O)C(c2ccccc2)(c2ccccc2)N1,0.183,–
CN(C)CCC(c1ccccc1)c1ccccn1 (configuration not stated),0.123,–
NCCS,-0.438,–
CCn1cc(C(=O)O)c(=O)c2ccc(C)nc21,0.197,–
CCN1CCC[C@H]1CNC(=O)c1cc(S(N)(=O)=O)ccc1OC,-0.438,–
CC(C)(C)c1ccc(C(O)CCCN2CCC(C(O)(c3ccccc3)c3ccccc3)CC2)cc1 (configuration not stated),0.865,–
COc1cccc(-c2cc(=O)c3ccccc3o2)c1N,-0.438,–
O=C(O)CCc1nc(-c2ccccc2)c(-c2ccccc2)o1,0.726,–
O=C1NCC2(CCN(CCc3ccccc3)CC2)O1,0.114,–
